This is an account of results in PubChem BioAssay (Tox21).

Test [1] can be described thus: qHTS assay to identify small molecule antagonists of the vitamin D receptor (VDR) signaling pathway - cell viability counter screen (AID 743225). Further: nearly all actives have a fitted effect of over 50% in size. A digest of the protocol:
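Read-out: CellTiter-Glo luminescence measured 30 min after reagent addition at room temperature. Cells were VDR-bla HEK 293T exposed 16 h at 37C, 5% CO2, to compound with 3 nM final calcitriol agonist.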

Test [2] in a line: qHTS assay to identify small molecule agonists of the NFkB signaling pathway - cell viability counter screen (AID 1159515; calls by dose curve; further: series mostly up to about 61 µM; nearly all actives have a fitted effect of over 55% in size). A digest of the protocol:
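5 hr compound treatment of NFkB-bla ME-180 cells (2,000/well, seeded overnight beforehand), followed by reporter substrate for 1.5 hr. CellTiter-Glo added afterward; luminescence after 30 min RT.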
In general terms: qHTS replaces the single test concentration by a dilution series.

A short description of test [3]: qHTS assay to identify small molecule agonists of the endoplasmic reticulum stress response signaling pathway (AID 1159516; active means well fitted activation curve with a large enough effect in the signal ratio in the repeat runs, not every such curve was filed as active; the % refers to the signal ratio). The gist of the method: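 Reporter HeLa cells (ESRE-beta-lactamase) underwent 5 hr compound incubation at 37 C and 5% CO2 in quantitative HTS format. Detection followed 2 hr of FRET substrate loading at room temperature.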
The nature of test [4]: qHTS assay to identify small molecule agonists of the endoplasmic reticulum stress response signaling pathway - cell viability counter screen (AID 1159517; calls by dose curve; further: series mostly up to about 61 µM; nearly all actives have a fitted effect of over 50% in size). The gist of the method: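 HeLa cells carrying an ESRE-driven beta-lactamase reporter receive compound for 5 hr at 37 C. Cell viability is then gauged with CellTiter-Glo by luminescence, 30 min at room temperature.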
A short description of test [5]: qHTS assay to identify small molecule antagonists of the retinoid-related orphan receptor gamma (ROR-gamma) signaling pathway - cell viability counter screen (AID 1159520). Further: nearly all actives have a fitted effect of over 50% in size. A digest of the protocol: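 Cytotoxicity was read from cellular ATP (CellTiter-Glo luminescence) after 16 hr at 37 C with 1 uM doxycycline induction. The inducer was added 2 hr after compound transfer to Tet-on ROR gamma CHO cells.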

Test [6] has as its target Nuclear receptor ROR-gamma (Homo sapiens) (UniProt P51449). Kind of test: qHTS assay to identify small molecule antagonists of the retinoid-related orphan receptor gamma (ROR-gamma) signaling pathway (AID 1159521;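 further: CHO cells with doxycycline inducible ROR-gamma driving an RORE luciferase reporter; top concentration of the series differs between compounds; nearly all actives have a fitted effect of over 50% in size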). A digest of the protocol: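 CHO Tet-on RORγ, RORE-luc reporter. Cpd 2 h pre-incubation, then dox hyclate 1 uM final, 16 h, 37 C/5% CO2. ONE-Glo luminescence; decrease = antagonist.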

Test [7] is described as follows: qHTS assay to identify small molecule agonists of the AP-1 signaling pathway - cell viability counter screen (AID 1159525; calls by dose curve; further: nearly all actives have a fitted effect of over 55% in size). A digest of the protocol:
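Luminescent ATP readout (Cell Titer Glo, 30 min RT), normalised to DMSO and tetra n-octyl ammonium bromide controls. Cells were ME-180 AP-1-bla in 0.5% dialyzed FBS Opti-MEM, with a 5 h, 37 °C compound exposure.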

A short description of test [8]: qHTS assay to identify small molecule agonists of the AP-1 signaling pathway (AID 1159526; calls by dose curve).
The target of test [9] is Retinoic acid receptor RXR-alpha (Homo sapiens) (UniProt P19793). Kind of test: qHTS assay to identify small molecule agonists of the RXR signaling pathway (AID 1159527; calls by dose curve; further: nearly all actives have a fitted effect of over 35% in size). The gist of the method:
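Read-out: beta-lactamase FRET ratio (405 nm excitation, 460 and 530 nm emission) after 2 hr substrate loading at room temperature. Cells were RXR-alpha-UAS-bla HEK 293T treated with compounds for 16 hr in 2% charcoal-stripped FBS medium.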

Test [10] in a line: qHTS assay to identify small molecule agonists of the RXR signaling pathway - cell viability counter screen (AID 1159529). The gist of the method: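 HEK 293T RXRa-bla cells, 2% CS-FBS; 5 h settle; cpd 16 h 37 C, 5% CO2; CellTiter-Glo 30 min RT, luminescence. Tetraoctyl ammonium bromide as positive control.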
Test [11] in a line: qHTS assay to identify small molecule antagonists of the retinoid acid receptor (RAR) signaling pathway - cell viability counter screen (AID 1159551). Further: nearly all actives have a fitted effect of over 35% in size. The gist of the method:
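Seed C3RL4 cells; next day add compound, then retinol to 1 uM final; incubate 6 h at 37 C; add CellTiter-Glo; read luminescence after 30 min at RT.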

A short description of test [12]: qHTS assay to identify small molecule agonists of the retinoic acid receptor (RAR) signaling pathway (AID 1159553). Further: potency means the concentration at half of the fitted maximal effect. The gist of the method: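 Activation of retinol signaling was monitored via a RARE luciferase reporter in C3RL4 cells. After 6 hr compound treatment at 37 C, detection reagent was added for 30 min at room temperature before luminescence reading.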

Test [13] can be described thus: qHTS assay to identify small molecule antagonists of the estrogen related receptor (ERR) signaling pathway from Tox21 library - cell viability counter screen (AID 1224834). Further: nearly all actives have a fitted effect of over 30% in size. The gist of the method:
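CellTiter-Fluor fluorescence measured; ERR cells; 17.5 h compound incubation at 37 C; 30 min reagent step.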

Test [14] concerns the target Luciferin 4-monooxygenase (Photinus pyralis) (UniProt P08659). Briefly: qHTS assay to identify small molecule inhibitors of firefly luciferase (AID 1224835). Further: nearly all actives have a fitted effect of over 25% in size. Further: potency means the concentration at half of the fitted maximal effect. A digest of the protocol:
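Inhibition of purified Photinus luciferase is measured by luminescence. Substrate levels (D-luciferin, ATP) sit at their KM values. Each compound is tested in a concentration series.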

A short description of test [15]: qHTS assay to identify small molecule agonists of the constitutive androstane receptor (CAR) signaling pathway - cell viability counter screen (AID 1224836). Further: series mostly up to about 92 µM; nearly all actives have a fitted effect of over 45% in size. The gist of the method: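 HepG2-CYP2B6-hCAR, 2500 cells/well, 4 h pre-incubation; cpd 15 conc + PK11195 0.75 uM final; 23 h, 37 C/5% CO2; CellTiter-Fluor, fluorescence.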
The nature of test [16]: qHTS assay to identify small molecule antagonists of the constitutive androstane receptor (CAR) signaling pathway - cell viability counter screen (AID 1224837). Further: series mostly up to about 92 µM; nearly all actives have a fitted effect of over 45% in size. A digest of the protocol: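 Using CellTiter-Fluor, viability is scored in HepG2 cells stably carrying hCAR and a 2.2kb CYP2B6 reporter after 23 hr compound exposure across 15 concentrations, with CITCO present at 50 nM.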

Test [17] deals with Nuclear receptor subfamily 1 group I member 3 (Homo sapiens) (UniProt Q14994). Kind of test: qHTS assay to identify small molecule antagonists of the constitutive androstane receptor (CAR) signaling pathway (AID 1224838).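 Further: HepG2 cells stably expressing hCAR with CYP2B6 luciferase reporter stimulated by CITCO; nearly all actives have a fitted effect of over 40% in size.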 The gist of the method:
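Reporter luminescence was quantified after 24 h exposure of hCAR/CYP2B6-2.2kb double-stable HepG2 cells to compounds at 15 concentrations in the presence of 50 nM CITCO final.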

For test [18] the target is unchanged. Briefly: qHTS assay to identify small molecule agonists of the constitutive androstane receptor (CAR) signaling pathway (AID 1224839). Further: nearly all actives have a fitted effect of over 15% in size. Further: potency means the concentration at half of the fitted maximal effect. On activation: series mostly up to about 92 µM. The gist of the method: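 HepG2-CYP2B6-hCAR cells, 2500/well, 4 h pre-incubation; compounds 15 conc.; PK11195 0.75 uM final; 24 h, 37 C/5% CO2; ONE-Glo luciferase read.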
Test [19] is described as follows: qHTS assay to identify small molecule antagonists of the estrogen related receptor signaling pathway with the pleiotropic PPARgamma coactivator (PGC) from Tox21 10K library - cell viability counter screen (AID 1224840; active means well fitted cell-killing curve with a large enough effect in the repeat runs, not every such curve was filed as active; further: nearly all actives have a fitted effect of over 40% in size). The gist of the method:
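Here the PGC/ERR cells serve as a cytotoxicity control: they are exposed to compounds for 17.5 hours at 37 C, and live-cell signal is quantified using CellTiter-Fluor fluorescence.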

Test [20] in a line: qHTS assay to identify small molecule antagonists of the retinoic acid receptor (RAR) signaling pathway (AID 1159552; further: nearly all actives have a fitted effect of over 50% in size). A digest of the protocol:
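Cells of the C3RL4 line were seeded, incubated overnight, then dosed with compounds in DMSO followed immediately by retinol (1 uM final). Six hours later luciferase detection reagent went in; signal was measured after 30 min at RT.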

Structures are written as SMILES. Results filed as inconclusive are left out. Values without a mark were called inactive. Activity calls are given as the source filed them. Unless noted, the call rests on the fitted dose curve; in most records, active means well fitted curve in the direction sought with a large enough effect in the repeat runs; inconclusive means weak or mixed curves; inactive means no such curve, though single readings can be large; an effect the other way counts as inactive or inconclusive.

Luciferin 4-monooxygenase (Photinus pyralis), sequence (P08659 whole entry, looked up): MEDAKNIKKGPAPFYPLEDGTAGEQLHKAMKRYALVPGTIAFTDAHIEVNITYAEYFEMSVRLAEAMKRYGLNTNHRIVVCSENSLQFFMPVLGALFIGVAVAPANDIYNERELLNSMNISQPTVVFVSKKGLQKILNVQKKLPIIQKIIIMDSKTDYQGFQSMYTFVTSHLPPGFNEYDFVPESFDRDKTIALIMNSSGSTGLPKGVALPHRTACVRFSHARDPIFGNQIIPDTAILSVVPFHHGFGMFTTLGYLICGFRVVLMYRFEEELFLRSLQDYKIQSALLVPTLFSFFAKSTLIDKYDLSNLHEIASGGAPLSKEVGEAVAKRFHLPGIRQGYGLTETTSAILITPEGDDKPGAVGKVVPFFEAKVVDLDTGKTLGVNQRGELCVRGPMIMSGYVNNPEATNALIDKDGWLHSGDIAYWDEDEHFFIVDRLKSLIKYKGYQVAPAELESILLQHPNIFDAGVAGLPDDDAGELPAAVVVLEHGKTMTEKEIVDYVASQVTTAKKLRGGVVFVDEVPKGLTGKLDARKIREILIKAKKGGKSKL
Retinoic acid receptor RXR-alpha (Homo sapiens), sequence (P19793 whole entry, looked up): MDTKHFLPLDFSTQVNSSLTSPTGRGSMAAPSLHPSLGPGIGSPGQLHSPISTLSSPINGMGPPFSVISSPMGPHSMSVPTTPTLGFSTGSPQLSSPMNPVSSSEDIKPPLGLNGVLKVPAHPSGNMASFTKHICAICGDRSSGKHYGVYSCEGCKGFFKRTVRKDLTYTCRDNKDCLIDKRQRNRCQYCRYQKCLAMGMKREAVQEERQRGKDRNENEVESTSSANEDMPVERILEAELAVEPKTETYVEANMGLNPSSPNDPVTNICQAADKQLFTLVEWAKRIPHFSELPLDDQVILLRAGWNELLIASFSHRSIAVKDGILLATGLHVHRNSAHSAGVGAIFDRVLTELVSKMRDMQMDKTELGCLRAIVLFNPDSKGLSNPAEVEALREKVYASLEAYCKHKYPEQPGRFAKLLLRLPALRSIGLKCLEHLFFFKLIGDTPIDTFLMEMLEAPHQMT
Nuclear receptor subfamily 1 group I member 3 (Homo sapiens), sequence (Q14994 whole entry, looked up): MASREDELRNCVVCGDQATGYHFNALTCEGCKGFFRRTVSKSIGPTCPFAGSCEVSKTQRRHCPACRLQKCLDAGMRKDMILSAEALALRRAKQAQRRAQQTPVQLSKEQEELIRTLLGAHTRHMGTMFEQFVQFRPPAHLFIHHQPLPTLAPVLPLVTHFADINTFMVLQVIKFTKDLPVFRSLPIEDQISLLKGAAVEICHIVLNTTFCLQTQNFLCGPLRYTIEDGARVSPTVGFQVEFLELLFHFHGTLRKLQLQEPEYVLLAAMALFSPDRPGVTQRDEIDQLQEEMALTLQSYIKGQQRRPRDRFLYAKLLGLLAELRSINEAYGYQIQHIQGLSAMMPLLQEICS

Turning to `COc1cc(NS(=O)(=O)c2ccc(N)cc2)ncn1`, the call in test [1], in test [2], in test [4], in [5], in test [6] and in test [7] was inactive. Also, the call in test [11], in test [13], in [15], in test [16], in test [17] and in [19] was inactive. The Potency entry in [3], in test [8], in [9], in [10], in [12] and in test [14] was “inactive” in each case. In addition, the Potency result in [18] was “inactive”.
For the molecule `CC(C)(O)CCCC1=CCC(C=O)CC1` (configuration not stated), the result in test [1], in test [2], in test [4], in test [5], in test [6] and in test [7] was inactive. For the same molecule, the molecule was called inactive in test [11], in test [13], in test [15], in test [16] and in test [17]. Also, the Potency entry in test [3], in test [8], in test [9], in test [10], in [12] and in test [14] was “inactive” in each case. Besides, the Potency entry in test [18] was “inactive”.
As for `COC(=O)c1ccc(NC(C)=O)cc1OC`, the outcome in test [1], in [2], in test [4], in [5], in test [6] and in test [7] was inactive. Besides, the result in [11], in test [13], in test [15], in test [16] and in [17] was inactive. Further, the Potency entry in [3], in test [8], in test [9], in test [10], in [12] and in test [14] was “inactive” each time. In addition, the Potency entry in test [18] was “inactive”.
For `C[Si](C)(C)O[Si](O)(O)O`, the molecule was classed as inactive in test [1], in [2], in [4], in test [5], in [6] and in test [7]. Further, the call in test [11], in test [20], in test [15] and in [16] was inactive. For the same molecule, the Potency entry in test [3], in test [8], in test [9], in [10], in test [12] and in test [14] was “inactive” in each case.
Consider `CC(C)(C)c1ccc(C(=O)CCCCl)cc1`, for which the molecule was classed as inactive in test [1], in test [2], in test [4], in [5], in test [6] and in [7]. The call in [11], in [20], in [15], in test [16], in test [17] and in test [19] was inactive. Further, the Potency result in [3], in test [8], in test [9] and in test [10] was “inactive” each time. Moreover, the Potency is 5.96 µM (active) in test [12], 7.76 µM (active) in test [14] and 21.1 µM (active) in [18].
As to `Clc1cc(Cl)c(Cl)c(Cl)c1Cl`, the result in test [1], in test [2], in [4], in test [5], in test [6] and in test [7] was inactive. For the same molecule, the call in [11], in test [13], in test [15], in test [16], in test [17] and in test [19] was inactive. The Potency entry in test [3], in test [8], in [9], in test [10], in test [12] and in [14] was “inactive” throughout. In test [18], the Potency entry was “inactive”.
Take `Cc1ccccc1C#N`: the molecule was classed as inactive in test [1], in test [2], in test [4], in test [5], in test [6] and in test [7]. The call in test [11], in test [20], in test [15], in test [16], in [17] and in [19] was inactive. The Potency entry in test [3], in test [8], in [9], in [10], in [12] and in test [14] was “inactive” throughout. Further, in [18], the Potency entry is “inactive”.
Regarding `CC(C)OC(=O)C(C(=O)OC(C)C)=C1SC=CS1`, the molecule was classed as inactive in test [1], in test [2], in [4], in test [5], in test [6] and in test [7]. The outcome in test [11], in [13], in [15], in [16], in test [17] and in test [19] was inactive. In addition, the Potency entry in [3], in test [8], in test [9], in [10], in test [12] and in test [14] was “inactive” in each case. The Potency in [18] was 13.3 µM (active).
